Each structure is given as a SMILES string. About 83,000 compounds went through this panel and 20% of them were active in at least one assay; those are over-represented in the sample as a whole.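 Step 1: grow cells in 96-well plates. Step 2: add test compound at a single concentration. Step 3: incubate 48 h. Step 4: record percent growth.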 Calls of active or inactive are those of the source.

This passage reports growth results from PubChem BioAssay (NCI).

The subject of the assay is HCC-2998 colon. The experiment in a line: NCI-60 one-dose screen, 48 h (100 = growth as untreated, 0 = no growth, -100 = all killed). Conditions: 10 µM unless noted. Here is the method: Growth inhibition of the HCC-2998 human tumor cell line is measured as a screen for anti-cancer activity. Cells are grown in 96 well plates and exposed to the test compound for 48 hours. Compounds are tested at a single concentration, which is 10^-5 M for most compounds. The reported endpoint is percent growth (GI% or GIPRCNT), where numbers from 0 - 100% represent growth inhibition, and numbers from -100% - 0 represent cell death. For example, a value of 40 represents 60% growth inhibition. A value of 0 means no net growth occurred over the course of the experiment. A value of -40 indicates 40% of cells at the beginning of the experiment died by the end of the experiment. A value of -100 means all cells are dead at the end of the experiment.
NCI-60 Human Tumor Cell Lines Screen was performed using the standard one-dose NCI protocol, which is described in more detail at https://dtp.cancer.gov/discovery_development/nci-60/default.htm.
Compounds with GIPRCNT values below 10 were considered active. Activity score was based on GIPRCNT using the following formula: […]
Score is 0 for GIPRCNT values of 100 or above, 50 for GIPRCNT values of 0, and 100 for GIPRCNT values of -100.
`O=C1Nc2ccccc2/C1=C/c1cccn1CCCCn1c2ccccc2c(=O)c2ccccc21`: the growth was 40.5% (inactive).
As to `N#Cc1nc(-c2ccc(Cl)cc2)oc1S(=O)(=O)N1CCN(c2ccc(F)cc2)CC1`, the growth is 99.4% (inactive).
On to `CC(C)Cn1cnc2c(=O)[nH]c(N)nc21`, for which the growth is 104% (inactive).
Then `O=S(=O)(NCCNc1nccc(-c2c(-c3ccc(F)c(O)c3)nc3occn23)n1)c1ccc(Cl)cc1`, with 102% (inactive); and `C=CCSc1nnc(NC(=O)CCl)s1`, with 130% (inactive); and `CCN(CC)S(=O)(=O)c1ccc(S(=O)(=O)N2CCC[C@@H](C(=O)N3CCN(c4nc(C(C)C)no4)CC3)C2)cc1`, with 78.7% (inactive).
In the case of `C=CCN=c1sc2c(n1NC(=O)c1cc3ccc1CCc1ccc(cc1)CC3)C(=O)c1ccccc1C2=O`, the growth was -33.5% (active).
As for `CCCNC(=O)Nc1ccc2cc3ccc(NC(=O)NCCC)cc3nc2c1`, the figure is 98.4% (inactive); as for `Cc1[nH]c(=O)[nH]c(=O)c1Br`, 87.8% (inactive).
As for `O=C(CSC(=S)n1cnnc1)NC(=O)c1ccccc1`, the figure is 104% (inactive).
Then `CC(C)(Sc1cc(C(C)(C)C)c(OC(=O)CCCC(=O)O)c(C(C)(C)C)c1)Sc1cc(C(C)(C)C)c(OC(=O)CCCC(=O)O)c(C(C)(C)C)c1`, with 22.1% (inactive); and `c1ccc([P+](c2ccccc2)(c2ccccc2)c2ccc3c4ccc([P+](c5ccccc5)(c5ccccc5)c5ccccc5)c5cccc(c6cccc2c63)c54)cc1`, with 17.9% (inactive); and `CC1OC(n2c3ccccc3c3c4c(c5c6ccccc6[nH]c5c32)C(=O)N(CCN2CCCC2)C4=O)CC(O)C1O` (stereo not given), with 22% (inactive).
In the case of `c1cnc2c(-c3nc4ccc5[nH]ncc5c4c4c3CCCC4)c[nH]c2c1`, the growth was 54.7% (inactive).
As for `O=C(Nn1c2c(sc1=NC1CC1)C(=O)c1ccccc1C2=O)c1cc2ccc1CCc1ccc(cc1)CC2`, the figure is 61.4% (inactive); as for `CC(=O)Oc1ccc(/C(=C(\C)c2ccc(Cl)cc2)c2ccc(OCCN3CCCCC3)cc2)cc1`, -4.12% (active).
Then `CC1=C2[C@@H](CC1)[C@]1(C)O[C@@](C(C)C)(C[C@H]1OC(=O)[C@H](C)O)[C@H]2OC(=O)/C=C/c1ccccc1`, with 90.7% (inactive).
Regarding `COc1cc(/C=C/C(=O)c2ccc(F)cc2)ccc1OCCCCOc1ccc(/C=C/C(=O)c2c(C)nc3ccccc3c2C)cc1OC`, the growth is 100% (inactive).
Then `O=C1c2c(c3c4ccccc4[nH]c3c3ccc4ccccc4c23)C(=O)N1CCN1CCNCC1`, with 73.7% (inactive).
Then `O=C1/C(=C\c2ccc3nccnc3c2)SC(=S)N1CCc1ccc(O)cc1`, with 117% (inactive); and `COCCOc1cc2ncnc(N3CCN(c4cc(S(C)(=O)=O)c(C)cc4Cl)CC3)c2cc1OCCOC`, with 100% (inactive); and `Cc1sc2nc(NCCc3c[nH]c4ccc(Cl)cc34)[nH]c(=O)c2c1C`, with 21.5% (inactive).
Then `CSc1oc(C)nc1[P+](c1ccccc1)(c1ccccc1)c1ccccc1`, with 42.8% (inactive); and `COc1ccc(C(C)=O)cc1S(=O)(=O)Nc1c(N)nc(SC)[nH]c1=O`, with 99% (inactive).
As for `CCOC(=O)c1ccc(NC(=O)c2nc(-c3cc(OC)c(OC)c(OC)c3)n(-c3ccc(Cl)cc3)n2)cc1`, the growth was 107% (inactive).
As for `COc1ccc(C(=O)C/C(=C\c2ccc(Cl)cc2)C(=O)NCc2ccccc2)cc1`, the figure is 93.1% (inactive); as for `CN(C)S(=O)(=O)c1cccc(C(=O)Nc2nc(-c3ccc(F)c(F)c3)cs2)c1`, 88.1% (inactive); as for `CCOc1ccc(NC(=O)CSc2oc(-c3ccccc3)nc2S(=O)(=O)c2ccc(C)cc2)cc1`, 82.6% (inactive).
Then `c1ccc(-c2oc(-c3ccccc3)c(CN3CCCCC3)c2CN2CCCCC2)cc1`, with -22.9% (active); and `Cc1nc2sc(C(=O)Nc3cccc(Br)c3)c(N)c2cc1C(O)c1ccccc1` (stereo not given), with 18.2% (inactive); and `CN(C)CC(C)(C)C(=O)/C=C/c1ccccc1`, with -75.7% [25 µM] (active).
As for `Nc1nc2ccccc2c2c1S(=O)(=O)c1ccc(Cl)cc1C2=O`, the figure is 41.5% (inactive); as for `CCCC/C(CC)=N\NS(=O)(=O)c1ccc([N+](=O)[O-])cc1`, 107% (inactive).
As for `CCCC/C=C/[C@@H]1C[C@H]1CCO`, the growth is 102% (inactive).
As for `Cc1ccc(C)n1-c1ccccc1-n1c(C)ccc1C`, the figure is 115% (inactive); as for `Cc1ccc(C(=O)c2ccc(CC(=O)N/N=C/c3ccccc3O)n2C)cc1`, 92.1% (inactive).
Take `CC1CCc2c(C(=O)Nc3ncc(Cc4cccc([N+](=O)[O-])c4)s3)csc2C1` (stereo not given): the growth is 41.2% (inactive).
Then `CCCCNC(=O)CC1=C(C)/C(=C/c2[nH]c(-c3ccc[nH]3)cc2OC)N=C1C`, with 33.8% (inactive); and `C=C(C)[C@@H]1CC[C@]2(CO)CC[C@]3(C)[C@H](CC[C@@H]4[C@@]5(C)CC[C@H](NCO)C(C)(C)[C@@H]5CC[C@]43C)[C@@H]12`, with -63.3% (active).
In the case of `CCC(C(=O)[C@@H](C)[C@@H](O)[C@H](C)[C@@H]1O[C@@H]([C@@H](CC)C(=O)ONC(=O)c2ccccc2)CC[C@@H]1C)[C@H]1O[C@]2(C=CC(=O)[C@]3(CC[C@@](C)([C@H]4CC[C@](O)(CC)[C@H](C)O4)O3)O2)[C@H](C)C[C@@H]1C` (stereo not given in full), the growth is 20.7% (inactive).
